Measurements as given in PubChem BioAssay AID1578 (Sanford-Burnham Center for Chemical Genomics, 2009).
In all, about 290,000 compounds went through this assay and about 3,000 (1%) were called active. Rule as the data show it: active = inhibition mostly above about 36% (no sharp cut-off); inactive = mostly below about 34%. Shown is part of a subset that was picked to be rich in actives.

Test: inhibition of NOD1-driven NF-kB reporter – cell-based, luminescence, uHTS, primary screen (AID 1578);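 also: HEK-293T reporter cells stimulated with the NOD1 agonist gamma-tri-DAP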
Settings: NOD1-driven NF-kB luciferase reporter cells, at 4 µM, hits give high values

inhibition, active:
c1ccn2cc(-c3ccc4c(c3)OCCO4)nc2c1 45.8%
O=C(CCl)NCc1cc(-c2ccc(Cl)cc2)no1 87.7%
CC(C)(C)c1cc(C(c2cccnc2)N2CCN(CCO)CC2)cc(C(C)(C)C)c1O (centres undefined) 67.2%
CN(C)c1ccc(/C=C(\C#N)c2ccccn2)cc1 73.6%
Cc1c(NC(N)=O)c(=O)n(-c2ccccc2)n1C 54.9%
O=C1/C(=C\c2cc(Br)cc(Br)c2O)SC(=S)N1Cc1ccccc1 73.3%
O=C(CCCc1ccccc1)c1ccc2c(c1)OCCO2 54.9%

inhibition, inactive:
O=C1NC(=S)S/C1=C\c1ccc2ccccc2c1 5.2%
CCN(CC)c1ccc(NC(=O)CN2C(=O)CC(C)(C)S(=O)(=O)c3ccccc32)c(C)c1 -6.7%
CCOC(=O)CNC(=O)CSc1nnc(NC(=O)c2ccccc2Cl)s1 -7.6%
COc1ccc(/C=N/NC(=O)c2ccc(Br)cc2)c(OC)c1 -40.4%
CCC(C(=O)OC(C)C(=O)Nc1ccc(Cl)cn1)c1ccccc1 (centres undefined) -32.2%
Cc1ccc(C(=O)Nc2nc(-c3ccccc3)c(-c3ccccc3)o2)cc1 35.6%
CC(CC(=O)O)CC(=O)Nc1cc([N+](=O)[O-])ccc1O (centres undefined) -14.6%
COC(=O)c1cc(CNC(=O)c2ccc(N3CCCC3)c([N+](=O)[O-])c2)ccc1OC -43.2%
O=C(CCCCC(=O)NCCCc1ccccc1)NCCCc1ccccc1 -23.1%
CCOc1ccc(N(CC)C(=O)Cc2c(C(=O)O)n(C)c3ccccc23)cc1 -11.1%
Cn1nnc2cc(NC(=O)Nc3cccc(C(F)(F)F)c3)ccc21 -5.1%
CN1CCN(c2ccc(NC(=O)c3ccco3)cc2Cl)CC1 -46.7%
CC(CC(=O)c1cccs1)CC(=O)c1cccs1 -14.5%
COc1ccccc1CNc1nc(C)c(C(C)=O)s1 12.6%
CC(C)CC(=O)N/N=C/c1c(N)n(C)c(=O)n(C)c1=O -7.7%
Cc1ccc(-c2nnc(OCc3cccnc3)c3ccccc23)cc1 -11.3%
CC1=CN2C(=N)/C(=C/c3ccc(C)o3)C(=O)N=C2S1 -39.8%
Cc1cccc(Cn2c(O)c(N=NC(=S)Nc3ccccc3F)c3ccccc32)c1 14.6%
O=[N+]([O-])c1cc(S(=O)(=O)C(F)(F)F)ccc1Sc1nc2ccccc2[nH]1 46.1%
CCOC(=O)c1c(CN2CCN(C)CC2)n(-c2ccccc2)c2cc(Br)c(O)cc12 -4%
COc1cc(/C=C/C(=O)N2CCOCC2)ccc1OCc1ccccc1 -102%
COc1ccc(/C=C/C(=O)c2ccc[nH]2)c(OC)c1OC -21.2%
COC(=O)c1cc(-c2ccccc2)sc1NC(=O)c1cc(C)on1 -4.3%
O=C(CSc1ccc(-c2ccccn2)nn1)NCc1ccc(F)cc1 -16.2%
O=C(Nc1ccc(Cl)cc1)Nc1cc([N+](=O)[O-])ccc1F 30.3%
COc1ccccc1OCc1n[nH]c(=S)n1Cc1ccccc1 -18.7%
CC(C)C(=O)Nc1ccc(C(=O)NCc2cccnc2)cc1 -35.1%
COC1c2ccccc2C(=O)N1CCc1ccc(Cl)cc1 (centres undefined) -31.1%
COc1ccc(-c2nc3c4ccccc4ccn3c2CN2CCCCC2)cc1OC -8.1%
CCOc1cc(/C=C2/C(=O)ON=C2C)cc(Br)c1O 25.8%
Nc1ccc2c3c(cccc13)C(=O)N(c1ccccc1)C2=O -19.1%
O=S(=O)(N/N=C\c1c(F)cccc1Cl)c1ccc(Cl)cc1 -0.4%
CNc1ccc(/C=C(\C#N)c2ccccn2)cc1[N+](=O)[O-] -34.3%
CC/C(C)=N\N=C\c1c(O)n(CC)c2cc(C3=NNC(=O)CC3)ccc12 -29.5%
COc1ccc(-c2cc(C(F)(F)F)nc(S(=O)(=O)CCCC(=O)Nc3cc(C)on3)n2)cc1OC 32.1%
O=C(CCCN1C(=O)/C(=C/c2cccs2)SC1=S)Nc1ccccc1O -2%
CCOc1ccc2nc(C)cc(Nc3ccc(N4CCOCC4)cc3)c2c1 -31.4%
CCc1nnc(NC(=O)CCC(=O)N2CCC(Cc3ccccc3)CC2)s1 -19.4%
Cc1ccc(C(=O)CCNc2ccc(Cl)cc2)o1 -29.8%
O=C(CSc1nc2ccccc2s1)c1ccc(O)cc1O 0.6%
C[C@H](NC(=O)[C@@H]1Cc2ccccc2CN1)C(=O)NC1CCCC1 -25.1%
Cc1ccc(N(c2ncnc(N)c2[N+](=O)[O-])C2CCCCC2)cc1 22.2%
